PubChem BioAssay (NCI)
Compounds without any hit were thinned out: in the full panel of roughly 83,000, 20% have a hit.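 Results are percent growth after 48 hours of single-concentration exposure. 100 means growth as in untreated cells, lower positive values show inhibition; negative values down to -100 show cell death.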 Unmarked numbers belong to inactive results. Activity calls are given as the source filed them. Rule for the calls: active = growth percent below 10; inactive = the rest.

Assays:
Test in all cases: NCI-60 one-dose screen, 48 h (100 = growth as untreated, 0 = no growth, -100 = all killed)
Details in all cases: 10 µM unless noted
[1] = system: RPMI-8226 leukemia
[2] = system: OVCAR-8 ovarian
[3] = system: OVCAR-5 ovarian
[4] = system: OVCAR-4 ovarian
[5] = system: SK-OV-3 ovarian
[6] = system: IGROV1 ovarian
[7] = system: OVCAR-3 ovarian
[8] = system: HS 578T breast
[9] = system: NCI/ADR-RES ovarian

| SMILES | growth [1] | growth [2] | growth [3] | growth [4] | growth [5] [%] | growth [6] [%] | growth [7] | growth [8] | growth [9] |
| --- | --- | --- | --- | --- | --- | --- | --- | --- | --- |
| COc1cccc(-c2nc3sccn3c2-c2ccnc(NCCCNS(=O)(=O)c3cccc(Cl)c3)c2)c1 | -9.68% (active) | 26.3% | 78.9% | 32.6% | 67.7 | 50.7 | 58% | 69.2% | 13.4% |
| Cc1cc(NS(=O)(=O)c2ccc(-c3cnc(C4CC4)o3)cc2)ccc1Cl | 24.8% | 12.9% | 22% | 44.7% | 32.4 | 27.7 | -20.9% (active) | 11.9% | 0.314% (active) |
| COc1cc2nc(N3CCCC3)nc(Nc3ccccc3)c2cc1OC | -19.8% (active) | -30.1% (active) | -40.5% (active) | 25.1% | 48.5 | 23.3 | -70.4% (active) | -24.2% (active) | 18.4% |
| CCOC(=O)C(C)(C#N)C1C=CCCC1 (configuration not stated) | 92.9% | 98.8% | 68.2% | 91.5% | 95.1 | 94.8 | 90.6% | 84.1% | 91.9% |
| N#C/C(=C\c1ccc(-c2ccc(Cl)c(Cl)c2)o1)c1nc(-c2ccco2)cs1 | 63.6% | 101% | 55.7% | 37.6% | 85.1 | 40.5 | 81.1% | 97.4% | 101% |
| N#Cc1c(-c2ccc(Cl)cc2)nc(N/N=C/c2cccc(Br)c2)nc1N1CCOCC1 | 56% | 101% | 82% | 95.6% | 109 | 83.6 | 94.8% | 82.1% | 90.6% |
| O=C1/C(=C/c2cn(-c3ccccc3)nc2-c2ccccc2)SC(=S)N1CCc1ccccc1 | 102% | 105% | 107% | 103% | 109 | 108 | 107% | 104% | 107% |
| C=CC(=O)Nc1cccc(-c2nc(SC)nc(NCCN3CCOCC3)c2C#N)c1 | 81.4% | 83.1% | 107% | 90.6% | 108 | 90.4 | 97.8% | 82.6% | 95% |
| O=S(=O)(Nc1ccc(Cl)c(F)c1)c1ccc(-c2cnc(C3CC3)o2)cc1 | 21.2% | 24.5% | 35.8% | 49.1% | 36.3 | 27.4 | -6.7% (active) | 16.1% | -20.8% (active) |
| COc1cccc(-c2nn(C(C)(C)C)cc2-c2ccnc(NCCCNS(=O)(=O)c3cccc4ccccc34)c2)c1 | 103% | 103% | 104% | 101% | 110 | 110 | 108% | 101% | 101% |
| COc1cccc(-c2nc3sccn3c2-c2ccnc(NCCNS(=O)(=O)c3ccccc3)c2)c1 | -27.1% (active) | 13.9% | 45.3% | 15.2% | 42 | 25.5 | 42.2% | 35.7% | 6.38% (active) |
| N#C/C(=C\c1ccc(-c2cc(C(F)(F)F)ccc2Cl)o1)c1nc(-c2ccco2)cs1 | 101% | 103% | 98.9% | 85.1% | 100 | 104 | 113% | 103% | 106% |
| CC1(C)CC[C@]2(C(=O)Nc3ccccn3)CC[C@]3(C)C(=CC[C@@H]4[C@@]5(C)C/C(=C/c6cccnc6)C(=O)C(C)(C)[C@@H]5CC[C@]43C)[C@H]2C1 | 13.3% | 29.3% | 56.4% | 26.7% | 74 | 52.8 | 35.4% | 63.4% | 42.2% |
| CC[C@@H](C(=O)[C@@H](C)[C@@H](O)[C@H](C)[C@@H]1O[C@@H]([C@@H](CC)C(=O)O)CC[C@@H]1C)[C@H]1OC2(C=C[C@@H](O)[C@]3(CC[C@@](C)([C@H]4CC[C@](O)(CC)[C@H](C)O4)O3)O2)[C@H](C)C[C@@H]1C (some centres not stated) | -36.1% (active) | 31.9% | 57.7% | 35.8% | 30.2 | 40.2 | 14.6% | 30% | 29.6% |
| COC(=O)[C@]12CCC(C)(C)C[C@H]1[C@H]1C(=O)C[C@@H]3[C@@]4(C)c5c([nH]c6ccccc6c5=O)C(C)(C)[C@@H]4CC[C@@]3(C)[C@]1(C)CC2 | 34.9% | 59.2% | 80.7% | 49% | 86.4 | 94.5 | 63.2% | 87.1% | 49.6% |
| COc1ccc(-c2nc3ccc(-c4nc5ccc(N6CCN(c7ccccc7)CC6)cc5[nH]4)cc3[nH]2)cc1OC | -23% (active) | -4.55% (active) | -44.1% (active) | -49.9% (active) | 107 | 16.2 | -68.3% (active) | -0.217% (active) | 67.3% |
| O=S(=O)(Nc1ccc(Br)c(Cl)c1)c1ccc(-c2cnc(C3CC3)o2)cc1 | 20.5% | 20.4% | 29.4% | 46.3% | 36.3 | 26.8 | -19.6% (active) | 10% (active) | -15.2% (active) |
| COc1cccc(-c2nc3sccn3c2-c2ccnc(NCCCNS(=O)(=O)c3c(Cl)cccc3Cl)c2)c1 | 4.47% (active) | 51.5% | 85.6% | 56.7% | 90.4 | 72.1 | 69.8% | 76.1% | 29.9% |
